Laboratory results as given in PubChem BioAssay AID1159580 (chemical genetic matrix, 2015).
In all, about 5,500 compounds went through this assay and about 2,000 (36%) were called active. Inconclusive results (about 18%) are left out. Rule as the data show it: active = normalized growth mostly below about 0.91 (no sharp cut-off); inconclusive = no clear call, values can overlap the other calls; inactive = mostly above about 0.92. This is one part of the list.

Assay: chemical genetic growth profiling, strain panel (AID 1159580);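 also: tested at 20 µM; growth read once vehicle control cultures reached saturation at 30 °C; 1 = growth at the plate median or of vehicle wells; lower values mean less growth of the strain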
Details: growth OD

Measured: normalized growth

CCC(=O)O[C@H]1CCC2C3CCc4cc(O)ccc4C3CC[C@@]21C (some centres undefined)
active: S. cerevisiae deletion strains, locus YJR066W, strain TOR1, stronger effect = lower value 0.728 | S. cerevisiae deletion strains, locus YLR058C, strain SHM2, stronger effect = lower value 0.871 | S. cerevisiae deletion strains, locus YLR113W, strain HOG1, stronger effect = lower value 0.287 | S. cerevisiae deletion strains, locus YLR262C, strain YPT6 (second series), stronger effect = lower value 0.676 | S. cerevisiae deletion strains, locus YLR342W, strain FKS1 (second series), stronger effect = lower value 0.785 | S. cerevisiae deletion strains, locus YML120C, strain ndi1, stronger effect = lower value 0.881 | S. cerevisiae deletion strains, locus YNL183C, strain NPR1, stronger effect = lower value 0.755 | S. cerevisiae deletion strains, locus YNL233W, strain BNI4, stronger effect = lower value 0.784 | S. cerevisiae deletion strains, locus YOR231W, strain MKK1, stronger effect = lower value 0.483 | S. cerevisiae deletion strains, locus YPL106C, strain sse1, stronger effect = lower value 0.839 | S. cerevisiae deletion strains, locus YPL256C, strain CLN2, stronger effect = lower value 0.643 | S. cerevisiae strains, strain wild type, stronger effect = lower value 0.884
inactive: S. cerevisiae deletion strains, locus YJL187C, strain SWE1, stronger effect = lower value 0.995 | S. cerevisiae deletion strains, locus YJR043C, strain POL32, stronger effect = lower value 0.974 | S. cerevisiae deletion strains, locus YJR075W, strain HOC1, stronger effect = lower value 0.948 | S. cerevisiae deletion strains, locus YKL009W, strain mrt4, stronger effect = lower value 0.986 | S. cerevisiae deletion strains, locus YKL068W, stronger effect = lower value 1 | S. cerevisiae deletion strains, locus YKL085W, strain MDH1 (second series), stronger effect = lower value 0.936 | S. cerevisiae deletion strains, locus YKL085W, strain MDH1, stronger effect = lower value 0.936 | S. cerevisiae deletion strains, locus YKL160W, strain elf1, stronger effect = lower value 0.984 | S. cerevisiae deletion strains, locus YKL190W, strain CNB1, stronger effect = lower value 1 | S. cerevisiae deletion strains, locus YKR001C, strain vps1, stronger effect = lower value 0.927 | S. cerevisiae deletion strains, locus YKR026C, strain gcn3, stronger effect = lower value 0.971 | S. cerevisiae deletion strains, locus YKR091W, strain srl3, stronger effect = lower value 0.964 | S. cerevisiae deletion strains, locus YLL001W, strain dnm1, stronger effect = lower value 0.997 | S. cerevisiae deletion strains, locus YLL026W, stronger effect = lower value 1 | S. cerevisiae deletion strains, locus YLL041C, strain sdh2, stronger effect = lower value 1.01 | S. cerevisiae deletion strains, locus YLR027C, strain aat2, stronger effect = lower value 0.966 | S. cerevisiae deletion strains, locus YLR039C, strain RIC1, stronger effect = lower value 0.771 | S. cerevisiae deletion strains, locus YLR102C, strain apc9, stronger effect = lower value 1 | S. cerevisiae deletion strains, locus YLR221C, strain rsa3, stronger effect = lower value 0.967 | S. cerevisiae deletion strains, locus YLR258W, strain gsy2, stronger effect = lower value 1 | S. cerevisiae deletion strains, locus YLR262C, strain YPT6, stronger effect = lower value 0.797 | S. cerevisiae deletion strains, locus YLR268W, strain sec22, stronger effect = lower value 0.991 | S. cerevisiae deletion strains, locus YLR320W, strain mms22, stronger effect = lower value 0.969 | S. cerevisiae deletion strains, locus YLR330W, strain CHS5, stronger effect = lower value 0.984 | S. cerevisiae deletion strains, locus YLR342W, strain FKS1, stronger effect = lower value 0.972 | S. cerevisiae deletion strains, locus YLR357W, strain rsc2, stronger effect = lower value 0.954 | S. cerevisiae deletion strains, locus YLR370C, strain arc18, stronger effect = lower value 0.975 | S. cerevisiae deletion strains, locus YLR371W, strain rom2, stronger effect = lower value 1 | S. cerevisiae deletion strains, locus YLR384C, strain iki3, stronger effect = lower value 0.994 | S. cerevisiae deletion strains, locus YLR418C, strain cdc73, stronger effect = lower value 0.937 | S. cerevisiae deletion strains, locus YML016C, strain PPZ1, stronger effect = lower value 0.997 | S. cerevisiae deletion strains, locus YML032C, strain rad52, stronger effect = lower value 0.985 | S. cerevisiae deletion strains, locus YML124C, strain tub3, stronger effect = lower value 1 | S. cerevisiae deletion strains, locus YMR058W, strain fet3, stronger effect = lower value 0.977 | S. cerevisiae deletion strains, locus YMR078C, strain ctf18, stronger effect = lower value 1.02 | S. cerevisiae deletion strains, locus YMR125W, strain sto1, stronger effect = lower value 0.982 | S. cerevisiae deletion strains, locus YMR129W, stronger effect = lower value 0.979 | S. cerevisiae deletion strains, locus YMR205C, strain PFK2, stronger effect = lower value 0.929 | S. cerevisiae deletion strains, locus YMR223W, strain ubp8, stronger effect = lower value 0.956 | S. cerevisiae deletion strains, locus YMR231W, strain pep5, stronger effect = lower value 1.01 | S. cerevisiae deletion strains, locus YMR307W, strain GAS1, stronger effect = lower value 0.766 | S. cerevisiae deletion strains, locus YNL067W, strain RPL9B, stronger effect = lower value 0.974 | S. cerevisiae deletion strains, locus YNL071W, strain lat1, stronger effect = lower value 0.969 | S. cerevisiae deletion strains, locus YNL209W, strain ssb2, stronger effect = lower value 0.984 | S. cerevisiae deletion strains, locus YNL248C, strain rpa49, stronger effect = lower value 0.991 | S. cerevisiae deletion strains, locus YNL250W, strain rad50, stronger effect = lower value 0.998 | S. cerevisiae deletion strains, locus YNL271C, strain bni1, stronger effect = lower value 1.01 | S. cerevisiae deletion strains, locus YNL298W, strain CLA4, stronger effect = lower value 0.999 | S. cerevisiae deletion strains, locus YNL307C, strain MCK1, stronger effect = lower value 0.935 | S. cerevisiae deletion strains, locus YNL322C, strain KRE1 (second series), stronger effect = lower value 0.977 | S. cerevisiae deletion strains, locus YNR049C, strain mso1, stronger effect = lower value 0.986 | S. cerevisiae deletion strains, locus YNR052C, strain pop2, stronger effect = lower value 1 | S. cerevisiae deletion strains, locus YOL006C, strain TOP1, stronger effect = lower value 0.958 | S. cerevisiae deletion strains, locus YOL012C, strain htz1 1.25 | S. cerevisiae deletion strains, locus YOL147C, strain pex11, stronger effect = lower value 1 | S. cerevisiae deletion strains, locus YOR001W, strain rrp6, stronger effect = lower value 0.98 | S. cerevisiae deletion strains, locus YOR061W, strain CKA2, stronger effect = lower value 0.935 | S. cerevisiae deletion strains, locus YOR069W, strain VPS5, stronger effect = lower value 0.996 | S. cerevisiae deletion strains, locus YOR070C, strain gyp1, stronger effect = lower value 1 | S. cerevisiae deletion strains, locus YOR080W, strain dia2, stronger effect = lower value 0.979 | S. cerevisiae deletion strains, locus YOR083W, strain WHI5, stronger effect = lower value 0.976 | S. cerevisiae deletion strains, locus YOR106W, strain vam3, stronger effect = lower value 0.978 | S. cerevisiae deletion strains, locus YOR136W, strain idh2, stronger effect = lower value 1.02 | S. cerevisiae deletion strains, locus YOR144C, strain elg1, stronger effect = lower value 1.01 | S. cerevisiae deletion strains, locus YOR184W, strain ser1, stronger effect = lower value 0.96 | S. cerevisiae deletion strains, locus YOR265W, strain rbl2, stronger effect = lower value 0.994 | S. cerevisiae deletion strains, locus YOR270C, strain vph1, stronger effect = lower value 0.911 | S. cerevisiae deletion strains, locus YOR290C, strain snf2, stronger effect = lower value 0.939 | S. cerevisiae deletion strains, locus YOR316C, strain cot1, stronger effect = lower value 1.01 | S. cerevisiae deletion strains, locus YPL051W, strain arl3, stronger effect = lower value 1 | S. cerevisiae deletion strains, locus YPL078C, strain atp4, stronger effect = lower value 0.992 | S. cerevisiae deletion strains, locus YPL240C, strain hsp82, stronger effect = lower value 1 | S. cerevisiae deletion strains, locus YPR119W, strain clb2, stronger effect = lower value 0.995 | S. cerevisiae deletion strains, locus YPR141C, strain kar3, stronger effect = lower value 1.02 | S. cerevisiae deletion strains, locus YPR163C, strain tif3, stronger effect = lower value 1.02 | S. cerevisiae deletion strains, locus YPR167C, strain met16, stronger effect = lower value 1.01 | S. cerevisiae deletion strains, strain wtn01, stronger effect = lower value 1
